This is an account of results in PubChem BioAssay (EPA / NIEHS).

Values joined by “and” are separate entries in the source; they are usually repeats but may differ in a detail not shown here. Identical values can stand only once. Results filed as inconclusive are left out. Active and inactive are the calls of the source. How the source made its calls, unless noted: active means hit-call score of the fitted dose curve at least 0.9, where 1 is the maximum; inactive means score below 0.9.

Read-out in experiment [1]: solute carrier (SLC22A1), SLC22A1 (gene 6580)
Briefly: LTEA_HepaRG_SLC22A1: Life Technologies and Expression Analysis (LTEA) Assay for solute carrier (SLC22A1) using HepaRG (AID 2283524). Particulars: mRNA level, 48 h; actives raise or lower the signal. The gist of the method:
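Transcript level of SLC22A1 quantified by qRT-PCR (normalized to three housekeeping genes) after 48 h chemical exposure of HepaRG cells, eight concentrations up to 100 µM, half-log steps, 0.5% DMSO vehicle. Gain or loss relative to DMSO fitted bidirectionally.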

Read-out in experiment [2]: Pyruvate Dehydrogenase Kinase 4 (PDK4), PDK4 (gene 5166)
Briefly: LTEA_HepaRG_PDK4: Life Technologies and Expression Analysis (LTEA) Assay for Pyruvate Dehydrogenase Kinase 4 (PDK4) using HepaRG (AID 2283525). Particulars: mRNA level, 48 h; actives raise or lower the signal. The essentials: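 Readout is qRT-PCR of PDK4 transcript, normalized to three housekeeping genes, with bidirectional fitting against 0.5% DMSO vehicle. Differentiated HepaRG cells were treated 48 h in serum-free induction medium, duplicate wells, eight-point half-log series topping at 100 uM.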

Read-out in experiment [3]: NAD(P)H dehydrogenase [quinone] 1 (NQO1), NQO1 (gene 1728)
The experiment in a line: LTEA_HepaRG_NQO1: Life Technologies and Expression Analysis (LTEA) Assay for NAD(P)H dehydrogenase [quinone] 1 (NQO1) using HepaRG (AID 2283526). Particulars: mRNA level, 48 h; actives raise or lower the signal. The essentials: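 In this assay, gene expression is read by qRT-PCR after 48 h exposure of HepaRG cells to eight concentrations (max 100 uM, half-log) in 0.5% DMSO. Each chemical runs in duplicate, and activity is scored relative to vehicle.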

Read-out in experiment [4]: Nuclear factor erythroid 2-related factor 2 (Homo sapiens) (UniProt Q16236)
The experiment in a line: LTEA_HepaRG_NFE2L2: Life Technologies and Expression Analysis (LTEA) Assay for Nuclear factor erythroid 2-related factor 2 (NFE2L2) Transcription Factor using HepaRG (AID 2283527).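 Further: TaqMan qRT-PCR transcript level normalised to ACTB GAPDH and POLR2A housekeeping genes.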 Particulars: mRNA level, 48 h; actives raise or lower the signal. The gist of the method:
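NFE2L2 transcript level was read by qRT-PCR (housekeeping ACTB/GAPDH/POLR2A normalisation) after 48 h chemical treatment of HepaRG in serum-free induction medium. Duplicate 8-point half-log curves, top 100 uM, 0.5% DMSO vehicle; up- or down-regulation fitted against vehicle.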

Read-out in experiment [5]: succinate dehydrogenase complex iron sulfur subunit B (SDHB), SDHB (gene 6390)
Briefly: LTEA_HepaRG_SDHB: Life Technologies and Expression Analysis (LTEA) Assay for succinate dehydrogenase complex iron sulfur subunit B (SDHB) using HepaRG (AID 2283528). Conditions: mRNA level, 48 h; actives raise or lower the signal. The essentials: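 HepaRG cells (~100,000/well, plated 48 h) exposed in duplicate for 48 h in serum-free induction medium to 8-point half-log series from 100 uM in 0.5% DMSO; mRNA by qRT-PCR normalised to ACTB, GAPDH, POLR2A; bidirectional fit versus DMSO.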

Read-out in experiment [6]: Signal transducer and activator of transcription 3 (Homo sapiens) (UniProt P40763)
The experiment in a line: LTEA_HepaRG_STAT3: Life Technologies and Expression Analysis (LTEA) Assay for Signal transducer and activator of transcription (STAT3) using HepaRG (AID 2283529). Conditions: mRNA level, 48 h; actives raise or lower the signal. The gist of the method:
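STAT3 transcript quantified by qRT-PCR against three housekeeping genes (ACTB, GAPDH, POLR2A), fitted both directions relative to DMSO. HepaRG cultures exposed 48 h to eight half-log concentrations, top 100 uM, 0.5% DMSO, serum-free induction medium.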

Read-out in experiment [7]: solute carrier (SLCO1B1), SLCO1B1 (gene 10599)
The experiment in a line: LTEA_HepaRG_SLCO1B1: Life Technologies and Expression Analysis (LTEA) Assay for solute carrier (SLCO1B1) using HepaRG (AID 2283530). Particulars: mRNA level, 48 h; actives raise or lower the signal. The essentials: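 Differentiated human HepaRG cells, plated 48 h, switched to serum-free induction medium and exposed in duplicate for 48 h to 8 half-log concentrations (top 100 uM) in 0.5% DMSO. SLCO1B1 mRNA by TaqMan qRT-PCR, normalized to ACTB/GAPDH/POLR2A.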

Read-out in experiment [8]: sulfotransferase 2A1 (SULT2A1), SULT2A1 (gene 6822)
Briefly: LTEA_HepaRG_SULT2A1: Life Technologies and Expression Analysis (LTEA) Assay for sulfotransferase 2A1 (SULT2A1) using HepaRG (AID 2283531). Conditions: mRNA level, 48 h; actives raise or lower the signal. The essentials: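 Differentiated human HepaRG cells in serum-free induction medium were exposed for 48 h to eight half-log concentrations (top 100 uM, 0.5% DMSO). SULT2A1 mRNA was measured by qRT-PCR, normalized to ACTB, GAPDH and POLR2A, and fitted bidirectionally against DMSO.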

Read-out in experiment [9]: Transforming Growth Factor (TGFA), TGFA (gene 7039)
Briefly: LTEA_HepaRG_TGFA: Life Technologies and Expression Analysis (LTEA) Assay for Transforming Growth Factor (TGFA) using HepaRG (AID 2283532). Particulars: mRNA level, 48 h; actives raise or lower the signal. The essentials: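 TGFA transcript quantified by qRT-PCR (Fluidigm arrays) against three housekeeping genes, after 48 hours chemical treatment of HepaRG cells. Top concentration 100 uM with half-log dilutions, 8 points, duplicates, 0.5% DMSO.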

Read-out in experiment [10]: Transforming Growth Factor (TGFB1), TGFB1 (gene 7040)
Briefly: LTEA_HepaRG_TGFB1: Life Technologies and Expression Analysis (LTEA) Assay for Transforming Growth Factor (TGFB1) Transporter using HepaRG (AID 2283533). Particulars: mRNA level, 48 h; actives raise or lower the signal. The essentials:
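Differentiated human HepaRG cells in serum-free induction medium were exposed in duplicate for 48 h to eight concentrations (top 100 uM, half-log steps, 0.5% DMSO). TGFB1 mRNA was quantified by qRT-PCR, normalized to ACTB, GAPDH, POLR2A, and fitted bidirectionally against DMSO.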

Read-out in the next experiment: TIMP1, TIMP1 (gene 7076)
Briefly: LTEA_HepaRG_TIMP1: Life Technologies and Expression Analysis (LTEA) Assay for TIMP1 using HepaRG (AID 2283534). Particulars: mRNA level, 48 h; actives raise or lower the signal. The gist of the method:
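Differentiated human HepaRG cells in serum-free induction medium were exposed 48 h to chemicals (8 half-log concentrations, top 100 uM, 0.5% DMSO). TIMP1 mRNA was quantified by TaqMan qRT-PCR, normalized to ACTB/GAPDH/POLR2A; bidirectional fit versus DMSO.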

Read-out in experiment [11]: Tumor necrosis factor receptor 1 (TNFRSF1A), TNFRSF1A (gene 7132)
Briefly: LTEA_HepaRG_TNFRSF1A: Life Technologies and Expression Analysis (LTEA) Assay for Tumor necrosis factor receptor 1 (TNFRSF1A) using HepaRG (AID 2283535). Conditions: mRNA level, 48 h; actives raise or lower the signal. The essentials:
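Differentiated human HepaRG cells were exposed in duplicate for 48 h in serum-free induction medium to eight concentrations (top 100 uM, half-log steps, 0.5% DMSO). TNFRSF1A mRNA was quantified by qRT-PCR, normalized to ACTB, GAPDH and POLR2A, then fitted bidirectionally against DMSO.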

Read-out in experiment [12]: Thyroid Hormone Responsive (THRSP), THRSP (gene 7069)
The experiment in a line: LTEA_HepaRG_THRSP: Life Technologies and Expression Analysis (LTEA) Assay for Thyroid Hormone Responsive (THRSP) using HepaRG (AID 2283536). Conditions: mRNA level, 48 h; actives raise or lower the signal. The gist of the method:
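THRSP transcript quantified by Fluidigm qRT-PCR against three housekeeping genes after 48 h chemical exposure of HepaRG cells in serum-free induction medium; eight-point half-log series, top 100 uM, 0.5% DMSO vehicle, duplicate wells.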

Read-out in experiment [13]: Cellular tumor antigen p53 (Homo sapiens) (UniProt P04637)
Briefly: LTEA_HepaRG_TP53: Life Technologies and Expression Analysis (LTEA) Assay for Tumor Protein P53 (TP53) using HepaRG (AID 2283537). Conditions: mRNA level, 48 h; actives raise or lower the signal. The gist of the method:
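Differentiated HepaRG cells in serum-free induction medium exposed 48 h in duplicate to 8 half-log concentrations, top 100 uM, 0.5% DMSO. TP53 mRNA by TaqMan qRT-PCR (Fluidigm), normalized to ACTB, GAPDH, POLR2A; fitted bidirectionally versus DMSO.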

Read-out in experiment [14]: UDP glucuronosyltransferase (UGT1A1), UGT1A1 (gene 54658)
The experiment in a line: LTEA_HepaRG_UGT1A1: Life Technologies and Expression Analysis (LTEA) Assay for UDP glucuronosyltransferase (UGT1A1) using HepaRG (AID 2283538). Conditions: mRNA level, 48 h; actives raise or lower the signal. The gist of the method: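 mRNA induction or loss of UGT1A1, by TaqMan qRT-PCR, in duplicate HepaRG wells after 48 h exposure to half-log dilutions topping at 100 uM; DMSO (0.5%) served as baseline.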

Read-out in experiment [15]: UDP glucuronosyltransferase (UGT1A6), UGT1A6 (gene 54578)
The experiment in a line: LTEA_HepaRG_UGT1A6: Life Technologies and Expression Analysis (LTEA) Assay for UDP glucuronosyltransferase (UGT1A6) using HepaRG (AID 2283539). Particulars: mRNA level, 48 h; actives raise or lower the signal. The essentials:
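Human HepaRG cells were dosed for 48 h in serum-free induction medium with 0.5% DMSO vehicle, eight-point half-log series from 100 uM, in duplicate. UGT1A6 mRNA was measured by qRT-PCR, normalized to ACTB, GAPDH, POLR2A, and fitted bidirectionally against DMSO.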

Read-out in experiment [16]: X-box binding protein 1 (XBP1), XBP1 (gene 7494)
Briefly: LTEA_HepaRG_XBP1: Life Technologies and Expression Analysis (LTEA) Assay for X-box binding protein 1 (XBP1) using HepaRG (AID 2283540). Conditions: mRNA level, 48 h; actives raise or lower the signal. The essentials: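 Differentiated human HepaRG cells in serum-free induction medium were exposed in duplicate for 48 h to eight half-log concentrations up to 100 uM in 0.5% DMSO. XBP1 mRNA was quantified by qRT-PCR, normalised to ACTB, GAPDH and POLR2A, with bidirectional fitting against DMSO.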

Experiment [17] in a line: LTEA_HepaRG_LDH_cytotoxicity: Cytotoxicity Assessment in the Life Technologies and Expression Analysis (LTEA) Assay (AID 2283563; active means hit-call score of the fitted dose curve at least 0.9, where 1 is the maximum). The essentials:
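Differentiated human HepaRG cells, plated 48 h beforehand, were switched to serum-free induction medium and exposed for 48 h to eight half-log concentrations (top 100 uM) in 0.5% DMSO. LDH was measured in spent medium; activity was fitted relative to DMSO vehicle.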

A short description of experiment [18]: TOX21_p53_BLA_p2_viability: Viability Assessment in the Tox21 HCT-116 p53 Agonism Beta-lactamase Assay, Phase 2 (AID 2283591; active means hit-call score of the fitted dose curve at least 0.9, where 1 is the maximum;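 further: compound exposure lasted 16 h at 37 °C; actives lower the ATP signal meaning cytotoxicity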). The gist of the method:
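Cytotoxicity readout: CellTiter-Glo ATP luminescence, 30 min at room temperature, after the beta-lactamase read. Cells were HCT116 exposed 16 h at 37C to compounds pin-transferred at 217-fold dilution from DMSO stocks.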

Signal transducer and activator of transcription 3 (Homo sapiens), sequence (P40763 whole entry, looked up): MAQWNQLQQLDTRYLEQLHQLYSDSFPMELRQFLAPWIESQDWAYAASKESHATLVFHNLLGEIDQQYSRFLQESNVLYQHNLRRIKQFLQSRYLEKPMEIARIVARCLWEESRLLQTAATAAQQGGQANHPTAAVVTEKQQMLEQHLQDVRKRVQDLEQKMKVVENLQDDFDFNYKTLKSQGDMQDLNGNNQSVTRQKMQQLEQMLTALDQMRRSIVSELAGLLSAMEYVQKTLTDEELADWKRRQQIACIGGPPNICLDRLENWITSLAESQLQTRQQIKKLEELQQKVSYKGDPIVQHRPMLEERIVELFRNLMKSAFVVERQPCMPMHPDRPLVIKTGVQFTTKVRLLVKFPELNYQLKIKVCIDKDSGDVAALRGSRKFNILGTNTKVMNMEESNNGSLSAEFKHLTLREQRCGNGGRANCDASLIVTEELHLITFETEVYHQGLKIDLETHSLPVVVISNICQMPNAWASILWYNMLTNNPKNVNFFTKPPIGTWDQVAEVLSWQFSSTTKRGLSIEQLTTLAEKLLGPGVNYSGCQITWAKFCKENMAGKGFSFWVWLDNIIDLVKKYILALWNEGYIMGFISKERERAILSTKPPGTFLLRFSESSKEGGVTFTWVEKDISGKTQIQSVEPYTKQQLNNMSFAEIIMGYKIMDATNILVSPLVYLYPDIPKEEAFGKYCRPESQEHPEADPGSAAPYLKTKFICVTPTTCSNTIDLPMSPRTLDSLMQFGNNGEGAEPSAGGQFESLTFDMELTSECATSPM
Cellular tumor antigen p53 (Homo sapiens), sequence (P04637 whole entry, looked up): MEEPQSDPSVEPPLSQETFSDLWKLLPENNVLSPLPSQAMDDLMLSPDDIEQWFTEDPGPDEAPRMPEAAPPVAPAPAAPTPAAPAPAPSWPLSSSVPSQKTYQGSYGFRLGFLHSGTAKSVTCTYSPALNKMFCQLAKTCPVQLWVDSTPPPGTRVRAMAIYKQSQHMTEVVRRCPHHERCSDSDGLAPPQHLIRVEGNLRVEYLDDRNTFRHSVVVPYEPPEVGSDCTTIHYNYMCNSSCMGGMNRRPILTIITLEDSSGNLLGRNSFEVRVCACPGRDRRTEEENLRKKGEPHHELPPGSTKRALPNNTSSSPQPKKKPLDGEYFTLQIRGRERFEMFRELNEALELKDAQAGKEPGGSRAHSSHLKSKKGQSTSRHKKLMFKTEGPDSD
Nuclear factor erythroid 2-related factor 2 (Homo sapiens), sequence (Q16236 whole entry, looked up): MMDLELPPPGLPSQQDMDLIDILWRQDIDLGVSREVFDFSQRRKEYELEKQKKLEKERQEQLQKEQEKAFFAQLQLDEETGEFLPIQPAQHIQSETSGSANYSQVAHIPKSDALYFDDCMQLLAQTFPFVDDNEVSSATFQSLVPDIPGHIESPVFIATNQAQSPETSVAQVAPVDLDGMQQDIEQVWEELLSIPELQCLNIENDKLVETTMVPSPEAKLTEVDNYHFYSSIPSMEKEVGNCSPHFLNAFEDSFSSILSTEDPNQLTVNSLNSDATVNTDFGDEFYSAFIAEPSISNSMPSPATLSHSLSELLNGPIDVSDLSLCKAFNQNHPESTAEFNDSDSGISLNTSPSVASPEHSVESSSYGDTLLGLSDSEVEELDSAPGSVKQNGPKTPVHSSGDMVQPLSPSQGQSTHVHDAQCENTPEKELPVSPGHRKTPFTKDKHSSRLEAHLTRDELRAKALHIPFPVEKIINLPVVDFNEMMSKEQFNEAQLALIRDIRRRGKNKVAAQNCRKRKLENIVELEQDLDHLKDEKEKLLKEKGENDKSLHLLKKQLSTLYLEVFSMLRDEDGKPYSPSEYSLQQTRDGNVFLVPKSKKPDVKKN

In the case of `Clc1ccc(C(c2ccc(Cl)cc2)C(Cl)Cl)cc1`, the AC50 in [1] was 78.2 µM (active); in [12] it was 90.5 µM (active); in experiment [14], 6.66 µM (active); in experiment [18], 59.6 µM (active) and 33.7 µM (active). In addition, the result in experiment [2], in experiment [3], in experiment [4], in experiment [5], in experiment [6] and in experiment [7] was inactive. For the same compound, the outcome is “inactive” in experiment [8]; “inactive” in experiment [9]; “inactive” in experiment [10]; “inactive” in the experiment with TIMP1, TIMP1 (gene 7076); “inactive” in experiment [11]; “inactive” in experiment [13]. For the same compound, the call in experiment [15], in [16] and in experiment [17] was inactive.

Consider `O=C(Oc1ccc(Br)cc1)N1CCN2CCC1CC2`, for which the outcome in experiment [1], in [2], in experiment [3], in experiment [4], in experiment [5] and in [6] was inactive. Further, the outcome in experiment [7] was “inactive”; in experiment [8], “inactive”; in [9], “inactive”; with TIMP1, TIMP1 (gene 7076) it was “inactive”; in experiment [11], “inactive”; in experiment [13] it was “inactive”. Also, the compound was classed as inactive in experiment [14], in experiment [15], in experiment [16] and in [18]. For the same compound, in [12], the AC50 was 34.8 µM (active).
